From PubChem BioAssay AID1159580 (chemical genetic matrix, 2015)
Values joined by “and” are separate entries in the source; they are usually repeats but may differ in a detail not shown here. Equal entries are not always repeated. The whole screen tested about 5,500 compounds, of which about 2,000 (36%) were called active. Inconclusive results (about 18%) are left out. Cut-off read from the data, not from the text of the source: active = normalized growth mostly below about 0.91 (no sharp cut-off); inconclusive = no clear call, values can overlap the other calls; inactive = mostly above about 0.92. Some of the results follow.

Experiment: chemical genetic growth profiling, strain panel (AID 1159580);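 note: tested at 20 µM; growth read once vehicle control cultures reached saturation at 30 °C; 1 = growth at the plate median or of vehicle wells; lower values mean less growth of the strain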
Conditions: growth OD

Measured: normalized growth

CC(N=C(NC#N)Nc1ccncc1)C(C)(C)C (stereo not drawn)
inactive: S. cerevisiae deletion strains, locus YJR043C, strain POL32, stronger effect = lower value 1.02 | S. cerevisiae deletion strains, locus YJR075W, strain HOC1, stronger effect = lower value 1.03 | S. cerevisiae deletion strains, locus YKL009W, strain mrt4, stronger effect = lower value 1.04 | S. cerevisiae deletion strains, locus YKL068W, stronger effect = lower value 1.01 | S. cerevisiae deletion strains, locus YKL085W, strain MDH1 (second series), stronger effect = lower value 1.01 | S. cerevisiae deletion strains, locus YKL085W, strain MDH1, stronger effect = lower value 1.01 | S. cerevisiae deletion strains, locus YKL160W, strain elf1, stronger effect = lower value 0.97 | S. cerevisiae deletion strains, locus YKL190W, strain CNB1, stronger effect = lower value 1.01 | S. cerevisiae deletion strains, locus YKR001C, strain vps1, stronger effect = lower value 1.02 | S. cerevisiae deletion strains, locus YKR026C, strain gcn3, stronger effect = lower value 0.978 | S. cerevisiae deletion strains, locus YKR091W, strain srl3, stronger effect = lower value 0.993 | S. cerevisiae deletion strains, locus YLL001W, strain dnm1, stronger effect = lower value 0.956 | S. cerevisiae deletion strains, locus YLL026W, stronger effect = lower value 0.968 | S. cerevisiae deletion strains, locus YLL041C, strain sdh2, stronger effect = lower value 0.982 | S. cerevisiae deletion strains, locus YLR027C, strain aat2, stronger effect = lower value 0.967 | S. cerevisiae deletion strains, locus YLR039C, strain RIC1, stronger effect = lower value 1.02 | S. cerevisiae deletion strains, locus YLR058C, strain SHM2, stronger effect = lower value 1.01 | S. cerevisiae deletion strains, locus YLR102C, strain apc9, stronger effect = lower value 1.02 | S. cerevisiae deletion strains, locus YLR221C, strain rsa3, stronger effect = lower value 1.02 | S. cerevisiae deletion strains, locus YLR258W, strain gsy2, stronger effect = lower value 1.01 | S. cerevisiae deletion strains, locus YLR262C, strain YPT6 (second series), stronger effect = lower value 0.947 | S. cerevisiae deletion strains, locus YLR262C, strain YPT6, stronger effect = lower value 1.04 | S. cerevisiae deletion strains, locus YLR268W, strain sec22, stronger effect = lower value 1.06 | S. cerevisiae deletion strains, locus YLR320W, strain mms22, stronger effect = lower value 1.02 | S. cerevisiae deletion strains, locus YLR330W, strain CHS5, stronger effect = lower value 1.01 | S. cerevisiae deletion strains, locus YLR342W, strain FKS1 (second series), stronger effect = lower value 0.984 | S. cerevisiae deletion strains, locus YLR342W, strain FKS1, stronger effect = lower value 0.945 | S. cerevisiae deletion strains, locus YLR357W, strain rsc2, stronger effect = lower value 0.957 | S. cerevisiae deletion strains, locus YLR370C, strain arc18, stronger effect = lower value 0.972 | S. cerevisiae deletion strains, locus YLR371W, strain rom2, stronger effect = lower value 1.04 | S. cerevisiae deletion strains, locus YLR384C, strain iki3, stronger effect = lower value 0.968 | S. cerevisiae deletion strains, locus YLR418C, strain cdc73, stronger effect = lower value 1.04 | S. cerevisiae deletion strains, locus YML016C, strain PPZ1, stronger effect = lower value 1 | S. cerevisiae deletion strains, locus YML032C, strain rad52, stronger effect = lower value 1.03 | S. cerevisiae deletion strains, locus YML120C, strain ndi1, stronger effect = lower value 0.964 | S. cerevisiae deletion strains, locus YML124C, strain tub3, stronger effect = lower value 1.01 | S. cerevisiae deletion strains, locus YMR058W, strain fet3, stronger effect = lower value 0.978 | S. cerevisiae deletion strains, locus YMR078C, strain ctf18, stronger effect = lower value 1.02 | S. cerevisiae deletion strains, locus YMR125W, strain sto1, stronger effect = lower value 0.984 | S. cerevisiae deletion strains, locus YMR129W, stronger effect = lower value 0.981 | S. cerevisiae deletion strains, locus YMR205C, strain PFK2, stronger effect = lower value 0.984 | S. cerevisiae deletion strains, locus YMR223W, strain ubp8, stronger effect = lower value 0.994 | S. cerevisiae deletion strains, locus YMR231W, strain pep5, stronger effect = lower value 1 | S. cerevisiae deletion strains, locus YMR263W, strain SAP30, stronger effect = lower value 1.04 | S. cerevisiae deletion strains, locus YMR307W, strain GAS1, stronger effect = lower value 0.992 and 1.03 | S. cerevisiae deletion strains, locus YNL067W, strain RPL9B, stronger effect = lower value 1.04 | S. cerevisiae deletion strains, locus YNL071W, strain lat1, stronger effect = lower value 0.988 | S. cerevisiae deletion strains, locus YNL128W, strain TEP1, stronger effect = lower value 1.02 | S. cerevisiae deletion strains, locus YNL153C, strain GIM3, stronger effect = lower value 1.02 | S. cerevisiae deletion strains, locus YNL175C, strain NOP13, stronger effect = lower value 1 | S. cerevisiae deletion strains, locus YNL197C, strain WHI3, stronger effect = lower value 0.977 | S. cerevisiae deletion strains, locus YNL209W, strain ssb2, stronger effect = lower value 0.993 | S. cerevisiae deletion strains, locus YNL224C, strain SQS1, stronger effect = lower value 0.992 | S. cerevisiae deletion strains, locus YNL233W, strain BNI4, stronger effect = lower value 1.02 | S. cerevisiae deletion strains, locus YNL248C, strain rpa49, stronger effect = lower value 1.02 | S. cerevisiae deletion strains, locus YNL250W, strain rad50, stronger effect = lower value 1.01 | S. cerevisiae deletion strains, locus YNL271C, strain bni1, stronger effect = lower value 1.02 | S. cerevisiae deletion strains, locus YNL298W, strain CLA4, stronger effect = lower value 1.02 | S. cerevisiae deletion strains, locus YNL307C, strain MCK1, stronger effect = lower value 1.02 | S. cerevisiae deletion strains, locus YNL322C, strain KRE1 (second series), stronger effect = lower value 0.982 | S. cerevisiae deletion strains, locus YNL322C, strain KRE1, stronger effect = lower value 1.02 and 1 | S. cerevisiae deletion strains, locus YNR049C, strain mso1, stronger effect = lower value 0.986 | S. cerevisiae deletion strains, locus YNR052C, strain pop2, stronger effect = lower value 1.01 | S. cerevisiae deletion strains, locus YOL006C, strain TOP1, stronger effect = lower value 1.08 | S. cerevisiae deletion strains, locus YOL012C, strain htz1 1.52 | S. cerevisiae deletion strains, locus YOL147C, strain pex11, stronger effect = lower value 1.01 | S. cerevisiae deletion strains, locus YOR001W, strain rrp6, stronger effect = lower value 0.957 | S. cerevisiae deletion strains, locus YOR061W, strain CKA2, stronger effect = lower value 0.999 | S. cerevisiae deletion strains, locus YOR069W, strain VPS5, stronger effect = lower value 1.01 | S. cerevisiae deletion strains, locus YOR070C, strain gyp1, stronger effect = lower value 0.996 | S. cerevisiae deletion strains, locus YOR080W, strain dia2, stronger effect = lower value 0.963 | S. cerevisiae deletion strains, locus YOR083W, strain WHI5 (second series), stronger effect = lower value 0.984 | S. cerevisiae deletion strains, locus YOR083W, strain WHI5, stronger effect = lower value 0.956 | S. cerevisiae deletion strains, locus YOR106W, strain vam3, stronger effect = lower value 0.964 | S. cerevisiae deletion strains, locus YOR136W, strain idh2, stronger effect = lower value 1.01 | S. cerevisiae deletion strains, locus YOR144C, strain elg1, stronger effect = lower value 1.02 | S. cerevisiae deletion strains, locus YOR184W, strain ser1, stronger effect = lower value 1.03 | S. cerevisiae deletion strains, locus YOR265W, strain rbl2, stronger effect = lower value 0.98 | S. cerevisiae deletion strains, locus YOR270C, strain vph1, stronger effect = lower value 0.997 | S. cerevisiae deletion strains, locus YOR290C, strain snf2, stronger effect = lower value 1.01 | S. cerevisiae deletion strains, locus YOR316C, strain cot1, stronger effect = lower value 1.02 | S. cerevisiae deletion strains, locus YPL051W, strain arl3, stronger effect = lower value 0.985 | S. cerevisiae deletion strains, locus YPL055C, strain LGE1, stronger effect = lower value 1.03 | S. cerevisiae deletion strains, locus YPL078C, strain atp4, stronger effect = lower value 0.919 | S. cerevisiae deletion strains, locus YPL106C, strain sse1, stronger effect = lower value 0.945 | S. cerevisiae deletion strains, locus YPL240C, strain hsp82, stronger effect = lower value 0.972 | S. cerevisiae deletion strains, locus YPL241C, strain CIN2, stronger effect = lower value 1 | S. cerevisiae deletion strains, locus YPR119W, strain clb2, stronger effect = lower value 1.02 | S. cerevisiae deletion strains, locus YPR141C, strain kar3, stronger effect = lower value 1.01 | S. cerevisiae deletion strains, locus YPR163C, strain tif3, stronger effect = lower value 1.03 | S. cerevisiae deletion strains, locus YPR167C, strain met16, stronger effect = lower value 1.02 | S. cerevisiae deletion strains, strain wtn01, stronger effect = lower value 1.05 | S. cerevisiae strains, strain wild type, stronger effect = lower value 1.01
